Data on 4 compounds can be found in PubChem BioAssay.

Test [1] is described as follows: ovarian cancer cell viability with rucaparib, profiling panel, oncology-focused library, rucaparib conditional (AID 1508598). Conditions: patient-derived ovarian cancer cells, CellTiter-Glo viability, 144 h, stronger effect = lower value.
The nature of test [2]: growth inhibition of DIPG glioma cells, dose response, cell-based, SU-DIPG-XVII, MIPE5.0, CellTiter-Glo, qHTS (AID 1347060; cut-off not given, nearly all actives have AC50 up to about 26 µM;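 note: cells exposed to compound for 48 hours before viability readout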). To be noted: SU-DIPG-XVII viability, CellTiter-Glo ATP luminescence. On the technique in general: In ATP-based viability assays light output follows the ATP content of the culture.
Test [3] can be described thus: growth inhibition of DIPG glioma cells, dose response, cell-based, JHH-DIPG-1, MIPE4.0, CellTiter-Glo, qHTS (AID 1347062; cut-off not given, nearly all actives have AC50 up to about 27 µM;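 note: cells exposed to compound for two days before readout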). Conditions: JHH-DIPG-1 viability, CellTiter-Glo ATP luminescence.
Test [4] can be described thus: growth inhibition of DIPG glioma cells, dose response, cell-based, SU-DIPG-IV, MIPE4.0, CellTiter-Glo, qHTS (AID 1347063; cut-off not given, nearly all actives have AC50 up to about 30 µM;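 note: compound exposure lasted 48 hours before the viability readout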). Conditions: SU-DIPG-IV viability, CellTiter-Glo ATP luminescence.
The nature of test [5]: growth inhibition of DIPG glioma cells, dose response, cell-based, SU-DIPG-XIII, MIPE5.0, CellTiter-Glo, qHTS (AID 1347064; cut-off not given, nearly all actives have AC50 up to about 23 µM;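 note: cells exposed to compound for 48 hours before the viability read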). Conditions: SU-DIPG-XIII viability, CellTiter-Glo ATP luminescence.
Test [6] in a line: viability loss in pontine glioma line – cell-based, SU-DIPG-XXV, MIPE5.0, CellTiter-Glo, qHTS, dose response (AID 1347065; cut-off not given, nearly all actives have AC50 up to about 26 µM;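 note: cells exposed to compound for 48 hours before ATP readout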). To be noted: CellTiter-Glo ATP luminescence.
Test [7] in a line: JHH-DIPG-1 glioma cell viability, MIPE5.0 library, CellTiter-Glo luminescence, qHTS (AID 1347067; cut-off not given, nearly all actives have AC50 up to about 26 µM;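 note: cells exposed to compound for 48 hours before readout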). To be noted: JHH-DIPG-1 glioma viability, CellTiter-Glo ATP luminescence.
A short description of test [8]: SU-DIPG-XXV glioma cell viability, MIPE5.0 library, qHTS (AID 1347068; cut-off not given, nearly all actives have IC50 up to about 30 µM;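 note: cells exposed to compound for 48 hours before viability readout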). In general terms: Quantitative high-throughput screening tests each substance at several concentrations.
The nature of test [9]: sensitizers of A549 cells to miR-34 induction, primary screen, imaging, A549 dox-inducible miR-34, nuclei and caspase counts (AID 1347080;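 active = compounds whose cell count with miR-34 switched on is under 0.7 times the count with it off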). To be noted: A549 miR-34 inducible, Hoechst nuclei count, 48 h.
Test [10] in a line: modifiers of HSF1 nuclear foci, imaging, Selleck Cancer Library (AID 1347162; in the data active = plate-normalised HSF1 focus index below about 0.46). To be noted: human cells, at 10 µM; SSMD: measured here: HSF1 foci SSMD mean; cell count: measured here: cell number; plate-normalised HSF1 focus index: stronger effect = lower value.
The nature of test [11]: survival rescue of mitochondrial mutant cells in low glucose, primary screen, MELAS cybrids, Rieske KO mouse fibroblasts, CellTiter-Glo (AID 1508586;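 active = mean z-score across replicates of 1.96 or higher in either the MELAS or the Rieske mutant cell line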;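 note: z relative to plate mean and SD of compound and empty wells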).
[12] abbreviates: at 0.0195 µM, OCI-P5x cells, with rucaparib 20 µM, 100% = cells with rucaparib alone.
[13] abbreviates: at 0.0195 µM, OCI-P5x cells, without rucaparib.
The mark [14] stands for this setting: at 0.0781 µM, OCI-C5x cells, with rucaparib 10 µM, 100% = cells with rucaparib alone.
[15] abbreviates: at 0.0781 µM, OCI-C5x cells, without rucaparib.
Setting [16] is: at 0.0781 µM, OCI-P5x cells, with rucaparib 20 µM, 100% = cells with rucaparib alone.
The mark [17] stands for this setting: at 0.0781 µM, OCI-P5x cells, without rucaparib.
Where [18] appears, read: at 0.313 µM, OCI-C5x cells, with rucaparib 10 µM, 100% = cells with rucaparib alone.
[19] abbreviates: at 0.313 µM, OCI-C5x cells, without rucaparib.
Setting [20] is: at 0.313 µM, OCI-P5x cells, with rucaparib 20 µM, 100% = cells with rucaparib alone.
[21] abbreviates: at 0.313 µM, OCI-P5x cells, without rucaparib.
[22] abbreviates: at 1.25 µM, OCI-C5x cells, with rucaparib 10 µM, 100% = cells with rucaparib alone.
The mark [23] stands for this setting: at 1.25 µM, OCI-C5x cells, without rucaparib.
Setting [24] is: at 1.25 µM, OCI-P5x cells, with rucaparib 20 µM, 100% = cells with rucaparib alone.
[25] abbreviates: at 1.25 µM, OCI-P5x cells, without rucaparib.
Setting [26] is: at 5 µM, OCI-C5x cells, with rucaparib 10 µM, 100% = cells with rucaparib alone.
[27] abbreviates: at 5 µM, OCI-C5x cells, without rucaparib.
The mark [28] stands for this setting: at 5 µM, OCI-P5x cells, with rucaparib 20 µM, 100% = cells with rucaparib alone.
[29] abbreviates: at 5 µM, OCI-P5x cells, without rucaparib.
The mark [30] stands for this setting: stronger effect = lower value, cell number ratio, induced over uninduced.
The mark [31] stands for this setting: measured here: relative caspase fold change +Dox/-Dox.
The mark [32] stands for this setting: measured here: total cells with miR-34 induction, stronger effect = lower value.
The mark [33] stands for this setting: measured here: total cells without miR-34 induction.
Setting [34] is: MELAS cybrid survival, CellTiter-Glo 48 h, stronger effect = higher value.
Setting [35] is: Rieske KO mouse fibroblast survival, CellTiter-Glo 72 h.

SMILES strings stand for the structures. Where “and” joins values, the source holds several entries; their conditions need not be identical. Equal values may be shown once. Results filed as inconclusive are left out. Calls of active or inactive are those of the source.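 Rule for the calls, unless noted: active = normalized viability below 100% at a tested concentration; inactive = the rest.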

The viability is a read-out of living cells in per cent, often relative to untreated cells. In the case of `CN(c1ncccc1CNc1nc(Nc2ccc3c(c2)CC(=O)N3)ncc1C(F)(F)F)S(C)(=O)=O`, the viability was 106% (inactive) in test [1] (setting [12]); 106% (inactive) in test [1] (setting [13]); 111% (inactive) in test [1] (setting [14]); 122% (inactive) in [1] (setting [15]); 92.3% (active) in test [1] (setting [16]); 101% (inactive) in [1] (setting [17]). Also, the viability is 110% (inactive) in test [1] (setting [18]); 119% (inactive) in test [1] (setting [19]); 90.8% (active) in [1] (setting [20]); 93.6% (active) in test [1] (setting [21]); 110% (inactive) in test [1] (setting [22]); 110% (inactive) in [1] (setting [23]). The viability in test [1] (setting [24]) was 76.7% (active); in test [1] (setting [25]), 73.3% (active); in [1] (setting [26]) it was 13% (active); in test [1] (setting [27]) it was 19.1% (active); in [1] (setting [28]), 33.5% (active); in test [1] (setting [29]) it was 24.3% (active).

By AC50 is commonly meant the concentration at which the activity in the assay is half-maximal. As a reminder, the IC50 is the midpoint of a concentration-inhibition curve. `CC(C)(C)c1cnc(CSc2cnc(NC(=O)C3CCNCC3)s2)o1`: the concentration at half-maximal activity (AC50) in test [2] was 118 nM (active); in test [3] it was 166 nM (active); in [4], 264 nM (active); in test [5], 833 nM (active); in test [6] it was 742 nM (active); in test [7], 1180 nM (active). Moreover, the IC50 in [8] is 934 nM (active). The fold change was 0.966 (inactive) in [9] (setting [30]) and 1.56 in test [9] (setting [31]). Also, the values for the cell count in test [9] (setting [32]), in [9] (setting [33]) and in test [10] were 1470, 1520 and 7130, respectively. Besides, the SSMD in test [10] was determined as 0.418. For the same compound, the plate-normalised HSF1 focus index in [10] was 1.03 (inactive). Further, the z-score in test [11] (setting [34]) was 0.429 (inactive); in [11] (setting [35]), -1.89. The viability in test [1] (at 0.000305 µM, OCI-C5x cells, with rucaparib 10 µM, 100% = cells with rucaparib alone) was 114% (inactive); in test [1] (at 0.000305 µM, OCI-C5x cells, without rucaparib) it was 105% (inactive); in test [1] (at 0.000305 µM, OCI-P5x cells, with rucaparib 20 µM, 100% = cells with rucaparib alone), 112% (inactive); in [1] (at 0.000305 µM, OCI-P5x cells, without rucaparib) it was 111% (inactive); in [1] (at 0.00122 µM, OCI-C5x cells, with rucaparib 10 µM, 100% = cells with rucaparib alone), 108% (inactive); in test [1] (at 0.00122 µM, OCI-C5x cells, without rucaparib) it was 104% (inactive). The viability in test [1] (at 0.00122 µM, OCI-P5x cells, with rucaparib 20 µM, 100% = cells with rucaparib alone) is 103% (inactive); in [1] (at 0.00122 µM, OCI-P5x cells, without rucaparib) it was 106% (inactive); in test [1] (at 0.00488 µM, OCI-C5x cells, with rucaparib 10 µM, 100% = cells with rucaparib alone) it was 100% (active); in test [1] (at 0.00488 µM, OCI-C5x cells, without rucaparib), 103% (inactive); in test [1] (at 0.00488 µM, OCI-P5x cells, with rucaparib 20 µM, 100% = cells with rucaparib alone) it was 110% (inactive); in test [1] (at 0.00488 µM, OCI-P5x cells, without rucaparib), 104% (inactive). In addition, the viability in [1] (at 0.0195 µM, OCI-C5x cells, with rucaparib 10 µM, 100% = cells with rucaparib alone) is 108% (inactive); in test [1] (at 0.0195 µM, OCI-C5x cells, without rucaparib), 98.5% (active); in test [1] (setting [12]), 105% (inactive); in test [1] (setting [13]), 110% (inactive); in [1] (setting [14]) it was 108% (inactive); in [1] (setting [15]) it was 100% (active). For the same compound, the viability in test [1] (setting [16]) was 101% (inactive); in [1] (setting [17]) it was 104% (inactive); in [1] (setting [18]) it was 94.4% (active); in test [1] (setting [19]), 97% (active); in [1] (setting [20]), 95.6% (active); in test [1] (setting [21]), 85.8% (active). In addition, the viability in test [1] (setting [22]) was 9.76% (active); in [1] (setting [23]), 9.99% (active); in test [1] (setting [24]), 22.5% (active); in [1] (setting [25]) it was 14% (active); in test [1] (setting [26]), 12% (active); in [1] (setting [27]) it was 10.8% (active). Further, the viability in test [1] (setting [28]) is 20.3% (active); in [1] (setting [29]) it was 11% (active).

On to `CC(C)c1nn(-c2c(Cl)cccc2Cl)c2nc(Cc3ccc(OCCO)cc3)[nH]c(=O)c12`, for which the concentration at half-maximal activity (AC50) in [2] is 41.7 nM (active); in test [3] it was 118 nM (active); in test [4] it was 83.3 nM (active); in [5] it was 46.8 nM (active); in [6], 41.7 nM (active); in [7] it was 46.8 nM (active). Besides, the IC50 in [8] is 83.3 nM (active).

Take `OCc1ccc(-c2ccc(-c3ccc(CO)s3)o2)s1`: the half-maximal activity concentration (AC50) in test [2] is 14800 nM (active); in test [3], 20900 nM (active); in [4], 18700 nM (active); in test [5] it was 16600 nM (active); in test [6], 23500 nM (active); in test [7], 16600 nM (active). Also, the fold change in test [9] (setting [30]) is 0.99 (inactive) and 0.88 (inactive); in test [9] (setting [31]), 0.768 and 1.19. The cell count in test [9] (setting [32]) is 3070 and 2470; in test [9] (setting [33]), 3100 and 2800. Also, the figures for the z-score in test [11] (setting [34]) and in test [11] (setting [35]) were -0.467 (inactive) and 0.342, respectively.
